# Test results published in PubChem BioAssay (NCI).
# About 83,000 compounds went through this panel and 20% of them were active in at least one assay; those are over-represented in the sample as a whole.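 A percent growth of 40 corresponds to 60% growth inhibition; 0 means no net growth; -100 means all cells died. Active threshold: below 10.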 A number with no mark means an inactive call. Calls of active or inactive are those of the source.
# Tests used:
# Assay in all cases: NCI-60 one-dose screen, 48 h (100 = growth as untreated, 0 = no growth, -100 = all killed)
# Conditions in all cases: 10 µM unless noted
# SR leukemia = system: SR leukemia
# RPMI-8226 leukemia = system: RPMI-8226 leukemia
# OVCAR-8 ovarian = system: OVCAR-8 ovarian
# OVCAR-5 ovarian = system: OVCAR-5 ovarian
# OVCAR-4 ovarian = system: OVCAR-4 ovarian
# SK-OV-3 ovarian = system: SK-OV-3 ovarian
# IGROV1 ovarian = system: IGROV1 ovarian
# OVCAR-3 ovarian = system: OVCAR-3 ovarian
# HS 578T breast = system: HS 578T breast
# NCI/ADR-RES ovarian = system: NCI/ADR-RES ovarian
SMILES,growth (SR leukemia),growth (RPMI-8226 leukemia),growth (OVCAR-8 ovarian),growth (OVCAR-5 ovarian),growth (OVCAR-4 ovarian),growth (SK-OV-3 ovarian),growth (IGROV1 ovarian),growth (OVCAR-3 ovarian),growth (HS 578T breast),growth (NCI/ADR-RES ovarian)
COc1ccc(C(=O)C2C(c3ccc(OC)cc3)CN(C)C23C(=O)Nc2ccccc23)cc1 (stereo not given),98%,88.6%,95.5%,88.6%,83.6%,91.4%,80.8%,97.8%,93.2%,76.7%
N#Cc1cccc(NC(=O)c2oc3ccccc3c2-c2cnn(-c3ccccc3)c2)c1,3.02% [50 µM] (active),-16.2% [50 µM] (active),76.4% [50 µM],83.8% [50 µM],89.1% [50 µM],78% [50 µM],92.6% [50 µM],104% [50 µM],89.3% [50 µM],77.2% [50 µM]
O=C1/C(=C/c2ccccc2Br)COc2ccc(O)c(O)c21,14.7%,1.07% (active),9.72% (active),31.4%,48.2%,74.7%,-19.4% (active),8.7% (active),25.2%,7.97% (active)
COc1ccccc1NC(=O)Cn1cc(CN2CCN(c3ccnc4cc(Cl)ccc34)CC2)nn1,92.1%,50.9%,93.4%,82.9%,94.1%,86.6%,90.6%,101%,88.5%,91.5%
CC(=O)OCc1nc(C#N)c(N(C)C)o1,92.2%,99.6%,94.1%,86.9%,100%,90.1%,95%,99.1%,99.4%,103%
Cc1c(-c2nc3ccc(F)cc3c(=O)[nH]2)c2ccccc2n1C,11.3%,40.9%,46.9%,79.4%,59.4%,43.2%,38.9%,10.3%,3.2% (active),21.9%
CN(Cc1ccc(C(F)(F)F)cc1)CC(O)C(=O)Nc1ccc(Cl)cc1 (stereo not given),-31.3% (active),-33.7% (active),6.23% (active),27.9%,15.6%,70.7%,0.563% (active),-40.7% (active),51.7%,39.3%
COCCn1c(-c2csc(-c3cn(C)c4ccc(OC)cc34)n2)cc2cccnc21,18.4%,65.4%,59.7%,79.9%,55.9%,65.2%,94.5%,65.5%,58.5%,46.4%
O=c1oc2ccc([N+](=O)[O-])cc2cc1Br,85%,107%,100%,109%,109%,106%,119%,111%,106%,108%
Cn1cccc1C(=O)C1C(c2cccc([N+](=O)[O-])c2)C2C3CCCCC3CN2C12C(=O)Nc1ccc(Cl)cc12 (stereo not given),5.9% (active),19.6%,63.8%,68.1%,70.5%,70.1%,8.94% (active),70.2%,55.7%,51%
COc1ccc2[nH]cc(C(c3cc(F)cc(F)c3)c3c[nH]c4ccc(OC)cc34)c2c1,46.8%,57.5%,87.2%,85%,93.9%,94.8%,-7.1% (active),89.9%,67.2%,72.9%
O=C(Nn1c2c(sc1=Nc1ccccc1)C(=O)c1ccccc1C2=O)c1cc2ccc1CCc1ccc(cc1)CC2,61.1%,75.2%,62.2%,110%,69.4%,76.3%,48.8%,64.8%,78.9%,70.2%
O=C1/C(=C\c2cn(-c3ccccc3)nc2-c2ccc(-c3cccs3)cc2)CCc2ccccc21,15.9%,52.2%,82.5%,94.9%,75.1%,86.7%,56.5%,47.3%,81.8%,35.5%
O=C(Nc1ccc(NC(=O)c2cc(=O)[nH]c3ccccc23)cc1)Nc1cccc(C(F)(F)F)c1,61.1%,74.4%,65.2%,84.3%,74.2%,69.1%,64.9%,63.9%,50.8%,103%
COc1cc(N2C(=O)[C@H](O)C2c2ccc(SC)cc2)cc(OC)c1OC (stereo not given in full),3.99% (active),9.69% (active),6.99% (active),80.3%,56.5%,3.02% (active),31.4%,-11.9% (active),34.9%,14.2%
O=C(Cn1cc(CN2C(=O)c3ccccc3S2(=O)=O)nn1)Nc1nc2ccccc2s1,121%,107%,102%,101%,100%,79%,93.4%,102%,110%,97.6%
COc1ccc(-c2cn(-c3cc(OC)c(OC)c(OC)c3)c(=O)n2C(C)=O)cc1,22.2%,95.9%,94.5%,84.5%,84.9%,104%,77.7%,109%,93.4%,98.5%
Fc1ccc2[nH]cc(-c3nonc3-c3c[nH]c4ccc(Br)cc34)c2c1,15.2%,29.9%,27%,36.8%,36%,44.3%,41.6%,34.3%,39.5%,23%
CC(=O)[C@@H]1CCC=C2CC[C@]3(C)[C@@H](CC[C@@H]4[C@@]5(C)CCCNC(C)(C)[C@@H]5CC[C@]43C)[C@H]21,-45.2% (active),-49.2% (active),-84.4% (active),16.8%,-67.5% (active),93%,-94.2% (active),-93.3% (active),-30.9% (active),-52.2% (active)
N#Cc1c(-c2ccc(Cl)cc2)nc(NN=Cc2cccc(O)c2)nc1N1CCOCC1,4.7% (active),37.4%,65.4%,97.4%,72.4%,98%,64.9%,77.7%,89.4%,64.9%
CCN(CC)CCSc1nc(-c2ccccc2)c(C#N)c(=O)[nH]1,92.3%,119%,111%,108%,154%,90.8%,117%,116%,63.5%,58%
COc1cc(/C=C/C(=O)c2cccc(Nc3nc(Nc4ccccc4)nc(Nc4ccccc4)n3)c2)cc(OC)c1OC,22.4%,-63.1% (active),27.2%,78.8%,67.4%,90.3%,37.3%,44.9%,50.3%,40.6%
Clc1ccc(CNc2c3ccccc3nc3ccccc23)cc1,2.32% (active),8.02% (active),31.9%,50.5%,33.1%,60%,31.7%,51.1%,53.8%,36.7%
COc1cccc([C@H]2c3[nH]c4ccccc4c3C[C@H]3C(=O)N(CCCCCCC(=O)NO)CC(=O)N23)c1,4.26% (active),14.6%,65.6%,62.1%,62%,77.1%,64.4%,64.7%,59.6%,91.1%
Cn1c(=O)c2c(nc(NC3=NS(=O)(=O)c4ccccc43)n2CC(=O)N2CCc3ccccc32)n(C)c1=O,124%,108%,98.9%,101%,107%,101%,94.7%,110%,97%,91.8%
Nc1nc(=S)c2ncn(C3OC(COP(=O)(O)O)C(O)C3O)c2[nH]1 (stereo not given),11.7%,10.9%,13.8%,36.8%,32.2%,5.27% (active),44.2%,7.25% (active),67.5%,20.9%
